Common to all, as to test: DAPPL (digital affinity profiling via proximity ligation, sequencing); 10 mM Tris-HCl pH 7.5, 50 mM NaCl, 1 mM DTT, 4% glycerol, room temperature, 30 min; GST-TFs on glutathione beads, 16-mer random dsDNA library, 0.1% formaldehyde crosslink after washing; high values mean tight binding
The target in one experiment is T1, FLI1 (Homo sapiens, UniProt Q01543 1-452).
T1 sequence: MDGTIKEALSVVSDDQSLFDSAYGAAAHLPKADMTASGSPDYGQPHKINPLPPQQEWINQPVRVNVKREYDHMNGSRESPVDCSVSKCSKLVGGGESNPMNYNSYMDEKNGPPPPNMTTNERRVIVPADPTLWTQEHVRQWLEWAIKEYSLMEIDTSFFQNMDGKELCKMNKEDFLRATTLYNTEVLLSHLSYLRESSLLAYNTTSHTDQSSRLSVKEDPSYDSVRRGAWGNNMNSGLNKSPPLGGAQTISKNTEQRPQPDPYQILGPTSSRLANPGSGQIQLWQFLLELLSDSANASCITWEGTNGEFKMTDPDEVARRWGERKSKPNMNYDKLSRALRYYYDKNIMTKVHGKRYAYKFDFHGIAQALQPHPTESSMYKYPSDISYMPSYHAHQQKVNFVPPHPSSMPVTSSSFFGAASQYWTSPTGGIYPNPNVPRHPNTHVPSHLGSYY
Particulars: protein: recombinant; tags: N-terminal GST; dsDNA, one strand shown. The method in brief: (§1)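 Beads coated with glutathione captured GST-fused human transcription factors that had been expressed in yeast, and the factors were then given DNA barcodes and pooled with a tag-only sample. The pools were incubated with 200 nmole of a random double-stranded 16-mer DNA library in Tris/NaCl/DTT/glycerol buffer for 30 min at room temperature, washed, crosslinked with 0.1% formaldehyde and proximity-ligated with BsaI/T4 ligase at 37 °C for 1 h. PCR amplification and Illumina NextSeq500 sequencing came last. Binding signal is each hexamer's read frequency for a factor divided by its frequency for the tag-only sample.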

A further experiment concerns the target T2, ELK1 (Homo sapiens, UniProt P19419 1-428).
T2 sequence: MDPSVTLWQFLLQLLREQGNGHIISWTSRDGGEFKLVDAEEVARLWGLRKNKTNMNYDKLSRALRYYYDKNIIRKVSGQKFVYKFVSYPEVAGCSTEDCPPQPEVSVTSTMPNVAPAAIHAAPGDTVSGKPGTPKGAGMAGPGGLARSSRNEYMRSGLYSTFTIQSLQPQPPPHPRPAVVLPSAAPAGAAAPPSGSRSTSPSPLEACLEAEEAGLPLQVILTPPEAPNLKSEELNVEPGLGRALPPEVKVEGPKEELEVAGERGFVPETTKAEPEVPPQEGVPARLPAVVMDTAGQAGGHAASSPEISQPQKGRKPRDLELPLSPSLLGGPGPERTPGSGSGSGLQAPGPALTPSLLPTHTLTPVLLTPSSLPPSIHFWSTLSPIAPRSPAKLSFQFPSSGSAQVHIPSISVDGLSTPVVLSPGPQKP
Particulars: protein: recombinant; tags: N-terminal GST; dsDNA, one strand shown. The method in brief: as §1

The target in a further experiment is T3, ERG (Homo sapiens, UniProt P11308 1-479).
T3 sequence: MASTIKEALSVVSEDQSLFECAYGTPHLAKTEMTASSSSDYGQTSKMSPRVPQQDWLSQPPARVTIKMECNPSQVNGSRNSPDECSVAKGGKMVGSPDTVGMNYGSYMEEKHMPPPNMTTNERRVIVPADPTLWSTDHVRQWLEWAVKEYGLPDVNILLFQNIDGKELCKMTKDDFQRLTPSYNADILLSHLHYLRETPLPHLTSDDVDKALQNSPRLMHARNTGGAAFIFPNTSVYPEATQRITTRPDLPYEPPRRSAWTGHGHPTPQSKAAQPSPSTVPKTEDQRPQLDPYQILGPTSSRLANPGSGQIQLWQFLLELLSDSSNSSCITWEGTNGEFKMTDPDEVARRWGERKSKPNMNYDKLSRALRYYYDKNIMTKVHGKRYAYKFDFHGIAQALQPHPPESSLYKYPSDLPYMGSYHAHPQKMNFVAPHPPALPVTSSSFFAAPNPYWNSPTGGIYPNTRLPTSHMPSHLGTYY
Particulars: protein: recombinant; tags: N-terminal GST; dsDNA, one strand shown. The method in brief:
as §1

The next experiment has as its target ELF1 (Homo sapiens, UniProt P32519 1-619). Conditions: protein: recombinant; tags: N-terminal GST; dsDNA, one strand shown. The method in brief: as §1
Another experiment has as its target T4, EHF (Homo sapiens, UniProt Q9NZC4 1-300).
T4 sequence: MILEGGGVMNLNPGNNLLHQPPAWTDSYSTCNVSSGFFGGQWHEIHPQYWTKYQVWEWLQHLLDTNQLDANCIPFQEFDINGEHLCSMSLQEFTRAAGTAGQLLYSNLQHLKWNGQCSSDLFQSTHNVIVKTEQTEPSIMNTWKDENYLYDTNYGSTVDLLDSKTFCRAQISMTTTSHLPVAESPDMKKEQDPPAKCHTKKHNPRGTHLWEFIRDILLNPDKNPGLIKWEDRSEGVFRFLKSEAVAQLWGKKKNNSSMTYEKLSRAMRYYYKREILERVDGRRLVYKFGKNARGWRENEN
Particulars: protein: recombinant; tags: N-terminal GST; dsDNA, one strand shown. The method in brief:
as §1

The target in another experiment is SPI1 (Homo sapiens, UniProt P17947 1-270). Conditions: protein: recombinant; tags: N-terminal GST; dsDNA, one strand shown. The procedure, abridged: as §1
The target in another experiment is SPIB (Homo sapiens, UniProt Q01892 1-262). Particulars: protein: recombinant; tags: N-terminal GST; dsDNA, one strand shown. The procedure, abridged:
as §1

The target in another experiment is T5, ELK3 (Homo sapiens, UniProt P41970 1-407).
T5 sequence: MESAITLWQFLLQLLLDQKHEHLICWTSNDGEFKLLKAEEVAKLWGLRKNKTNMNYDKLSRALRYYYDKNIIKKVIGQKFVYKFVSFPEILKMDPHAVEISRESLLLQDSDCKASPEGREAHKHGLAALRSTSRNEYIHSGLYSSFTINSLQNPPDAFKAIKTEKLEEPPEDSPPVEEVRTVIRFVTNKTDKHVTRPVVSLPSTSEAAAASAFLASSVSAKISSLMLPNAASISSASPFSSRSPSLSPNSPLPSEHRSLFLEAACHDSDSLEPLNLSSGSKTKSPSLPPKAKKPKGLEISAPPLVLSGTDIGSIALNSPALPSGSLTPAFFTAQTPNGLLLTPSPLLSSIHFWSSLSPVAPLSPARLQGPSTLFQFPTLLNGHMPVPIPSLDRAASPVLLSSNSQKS
Conditions: protein: recombinant; tags: N-terminal GST; dsDNA, one strand shown. The procedure, abridged:
as §1

The next experiment addresses ETV5 (Homo sapiens, UniProt P41161 1-510). Conditions: protein: recombinant; tags: N-terminal GST; dsDNA, one strand shown. The method in brief:
as §1

In the next experiment the target is HSF1 (Homo sapiens, UniProt Q00613 1-529). Conditions: protein: recombinant; tags: N-terminal GST; chain copies: 3; dsDNA, one strand shown. The procedure, abridged: as §1
The target in the next experiment is T6, SPIC (Homo sapiens, UniProt Q8N5J4 1-248).
T6 sequence: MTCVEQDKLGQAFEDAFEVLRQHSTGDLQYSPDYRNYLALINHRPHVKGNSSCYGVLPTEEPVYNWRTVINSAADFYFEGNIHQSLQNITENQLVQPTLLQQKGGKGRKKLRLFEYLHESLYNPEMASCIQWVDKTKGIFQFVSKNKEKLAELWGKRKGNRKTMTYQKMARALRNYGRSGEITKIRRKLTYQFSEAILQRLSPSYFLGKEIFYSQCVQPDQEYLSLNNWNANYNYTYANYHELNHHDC
Conditions: protein: recombinant; tags: N-terminal GST; dsDNA, one strand shown. The procedure, abridged:
as §1

The next experiment addresses T7, ELK4 (Homo sapiens, UniProt P28324-2 1-405).
T7 sequence: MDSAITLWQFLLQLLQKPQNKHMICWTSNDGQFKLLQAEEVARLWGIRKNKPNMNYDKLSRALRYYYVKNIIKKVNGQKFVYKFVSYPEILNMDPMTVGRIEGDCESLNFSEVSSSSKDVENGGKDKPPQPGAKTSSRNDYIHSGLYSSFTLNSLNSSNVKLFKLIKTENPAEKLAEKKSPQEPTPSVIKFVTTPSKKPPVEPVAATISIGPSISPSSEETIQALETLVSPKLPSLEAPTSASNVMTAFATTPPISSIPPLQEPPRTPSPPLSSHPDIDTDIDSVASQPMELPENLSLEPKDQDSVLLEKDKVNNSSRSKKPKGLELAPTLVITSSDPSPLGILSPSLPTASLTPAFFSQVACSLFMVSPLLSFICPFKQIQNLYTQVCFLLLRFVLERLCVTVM
Particulars: protein: recombinant; tags: N-terminal GST; dsDNA, one strand shown. The method in brief: as §1

A further experiment deals with T8, ETV2 (Homo sapiens, UniProt O00321 1-342).
T8 sequence: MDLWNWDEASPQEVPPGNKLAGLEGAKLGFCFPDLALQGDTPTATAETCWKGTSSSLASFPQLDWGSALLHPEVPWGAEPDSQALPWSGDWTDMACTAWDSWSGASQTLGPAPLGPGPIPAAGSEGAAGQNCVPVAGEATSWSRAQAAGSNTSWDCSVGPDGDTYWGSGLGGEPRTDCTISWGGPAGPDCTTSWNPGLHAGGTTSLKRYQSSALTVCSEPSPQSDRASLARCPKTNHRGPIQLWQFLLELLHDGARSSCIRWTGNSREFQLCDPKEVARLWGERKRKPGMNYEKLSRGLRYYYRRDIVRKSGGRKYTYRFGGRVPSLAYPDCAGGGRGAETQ
Conditions: protein: recombinant; tags: N-terminal GST; dsDNA, one strand shown. The method in brief: as §1

A further experiment addresses CRX (Homo sapiens, UniProt O43186 1-299). Particulars: protein: recombinant; tags: N-terminal GST; dsDNA, one strand shown. The procedure, abridged:
as §1

The next experiment has as its target ETV1 (Homo sapiens, UniProt P50549 1-477). Conditions: protein: recombinant; tags: N-terminal GST; dsDNA, one strand shown. The procedure, abridged:
as §1

Chain of HSF1 (Q00613 whole entry): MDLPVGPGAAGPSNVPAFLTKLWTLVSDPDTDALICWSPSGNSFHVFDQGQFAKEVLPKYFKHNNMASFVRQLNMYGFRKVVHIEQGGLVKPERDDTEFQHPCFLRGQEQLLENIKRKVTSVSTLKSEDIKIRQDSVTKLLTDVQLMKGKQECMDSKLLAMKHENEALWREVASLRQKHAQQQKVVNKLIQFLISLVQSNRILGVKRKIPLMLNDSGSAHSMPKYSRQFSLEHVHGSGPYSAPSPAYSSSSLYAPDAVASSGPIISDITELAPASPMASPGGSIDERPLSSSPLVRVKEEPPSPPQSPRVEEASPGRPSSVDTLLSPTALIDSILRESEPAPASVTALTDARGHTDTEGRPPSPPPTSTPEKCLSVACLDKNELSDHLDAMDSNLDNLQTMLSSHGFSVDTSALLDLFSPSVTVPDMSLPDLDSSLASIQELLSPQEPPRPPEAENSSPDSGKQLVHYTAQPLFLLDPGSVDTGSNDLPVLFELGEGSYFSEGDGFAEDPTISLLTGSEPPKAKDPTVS
Chain of SPIB (Q01892 whole entry): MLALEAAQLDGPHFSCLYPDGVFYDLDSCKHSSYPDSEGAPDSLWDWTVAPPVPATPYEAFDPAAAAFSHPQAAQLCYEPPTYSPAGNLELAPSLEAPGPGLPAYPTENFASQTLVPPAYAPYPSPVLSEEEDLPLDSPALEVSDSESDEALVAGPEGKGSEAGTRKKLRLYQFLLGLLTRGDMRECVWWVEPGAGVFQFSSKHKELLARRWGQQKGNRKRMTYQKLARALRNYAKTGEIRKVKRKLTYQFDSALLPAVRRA
Chain of CRX (O43186 whole entry): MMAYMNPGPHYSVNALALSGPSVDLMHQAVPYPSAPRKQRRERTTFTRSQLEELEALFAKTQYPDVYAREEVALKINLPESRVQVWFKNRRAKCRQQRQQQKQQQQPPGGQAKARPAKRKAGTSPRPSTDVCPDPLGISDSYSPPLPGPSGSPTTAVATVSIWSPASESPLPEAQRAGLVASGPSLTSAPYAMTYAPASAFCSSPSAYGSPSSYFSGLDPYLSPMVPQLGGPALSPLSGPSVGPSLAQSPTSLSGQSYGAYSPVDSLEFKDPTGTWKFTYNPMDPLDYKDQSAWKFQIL
Chain of ETV5 (P41161 whole entry): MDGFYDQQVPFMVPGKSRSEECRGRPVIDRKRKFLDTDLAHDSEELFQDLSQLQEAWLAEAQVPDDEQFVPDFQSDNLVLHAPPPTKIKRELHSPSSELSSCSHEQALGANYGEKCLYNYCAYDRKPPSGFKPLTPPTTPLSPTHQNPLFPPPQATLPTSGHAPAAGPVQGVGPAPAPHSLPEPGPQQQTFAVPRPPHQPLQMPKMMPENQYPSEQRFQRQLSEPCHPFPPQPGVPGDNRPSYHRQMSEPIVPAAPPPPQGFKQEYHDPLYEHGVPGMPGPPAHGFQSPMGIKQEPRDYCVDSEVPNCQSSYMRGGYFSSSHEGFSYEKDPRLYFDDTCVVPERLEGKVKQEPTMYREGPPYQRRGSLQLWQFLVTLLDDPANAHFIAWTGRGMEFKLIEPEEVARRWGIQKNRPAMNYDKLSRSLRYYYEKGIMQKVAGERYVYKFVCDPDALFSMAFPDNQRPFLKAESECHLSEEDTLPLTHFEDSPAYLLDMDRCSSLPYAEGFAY
Chain of ETV1 (P50549 whole entry): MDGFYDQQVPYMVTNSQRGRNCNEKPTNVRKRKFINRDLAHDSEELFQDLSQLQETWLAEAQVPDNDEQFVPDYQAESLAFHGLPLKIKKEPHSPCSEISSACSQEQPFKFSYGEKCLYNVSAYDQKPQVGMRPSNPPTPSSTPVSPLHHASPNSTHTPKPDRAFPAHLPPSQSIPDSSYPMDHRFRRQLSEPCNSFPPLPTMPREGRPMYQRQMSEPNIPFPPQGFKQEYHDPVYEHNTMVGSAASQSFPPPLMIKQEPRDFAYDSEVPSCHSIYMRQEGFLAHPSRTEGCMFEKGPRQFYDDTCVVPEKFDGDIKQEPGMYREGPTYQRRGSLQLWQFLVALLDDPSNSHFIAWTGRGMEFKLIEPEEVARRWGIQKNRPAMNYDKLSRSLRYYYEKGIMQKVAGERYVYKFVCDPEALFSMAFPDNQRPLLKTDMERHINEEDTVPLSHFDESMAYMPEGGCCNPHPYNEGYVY
Chain of ELF1 (P32519 whole entry): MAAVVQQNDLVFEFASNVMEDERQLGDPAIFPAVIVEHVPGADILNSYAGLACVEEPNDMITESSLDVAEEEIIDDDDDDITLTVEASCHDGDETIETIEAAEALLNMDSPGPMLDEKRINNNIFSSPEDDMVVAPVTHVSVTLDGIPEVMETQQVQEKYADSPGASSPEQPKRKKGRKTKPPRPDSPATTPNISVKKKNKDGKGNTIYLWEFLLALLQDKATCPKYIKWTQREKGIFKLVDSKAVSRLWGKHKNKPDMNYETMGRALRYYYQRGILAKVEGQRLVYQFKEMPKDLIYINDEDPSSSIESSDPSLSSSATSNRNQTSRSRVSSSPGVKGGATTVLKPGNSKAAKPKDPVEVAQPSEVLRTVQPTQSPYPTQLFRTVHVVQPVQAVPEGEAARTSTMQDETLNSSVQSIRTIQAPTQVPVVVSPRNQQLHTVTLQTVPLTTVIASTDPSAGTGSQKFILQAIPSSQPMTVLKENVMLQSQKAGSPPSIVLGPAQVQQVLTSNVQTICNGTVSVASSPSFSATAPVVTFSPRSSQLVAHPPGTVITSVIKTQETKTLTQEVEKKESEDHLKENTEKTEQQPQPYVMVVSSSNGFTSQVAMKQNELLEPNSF

Regarding GAATTA, the binding signal with FLI1 is 1.09 fold enrichment (6-mer frequency, TF over GST control); with ELK1 it was 1.05 fold enrichment (6-mer frequency, TF over GST control); in the experiment with ERG, 1.01 fold enrichment (6-mer frequency, TF over GST control); with ELF1, 1.04 fold enrichment (6-mer frequency, TF over GST control); with EHF, 1.12 fold enrichment (6-mer frequency, TF over GST control); with SPI1, 1.07 fold enrichment (6-mer frequency, TF over GST control). Besides, the binding signal was 1.02 fold enrichment (6-mer frequency, TF over GST control) with SPIB; 1.12 fold enrichment (6-mer frequency, TF over GST control) with ELK3; 1.01 fold enrichment (6-mer frequency, TF over GST control) with ETV5; 1.72 fold enrichment (6-mer frequency, TF over GST control) with HSF1; 1.12 fold enrichment (6-mer frequency, TF over GST control) in the experiment with SPIC; 1.09 fold enrichment (6-mer frequency, TF over GST control) in the experiment with ELK4. The binding signal with ETV2 is 1.02 fold enrichment (6-mer frequency, TF over GST control); in the experiment with CRX it was 2.39 fold enrichment (6-mer frequency, TF over GST control); in the experiment with ETV1, 1.08 fold enrichment (6-mer frequency, TF over GST control).

The values above are taken from article PMC7862700, “An all-to-all approach to the identification of sequence-specific readers for epigenetic DNA modifications on cytosine”.
